Data: the supplement of paper PMC12067093, “Discovery and optimisation of a covalent ligand for TRIM25 and its application to targeted protein ubiquitination” (Chemical Science, 2025)
Of roughly 21,000 targets only a part is listed; those with the largest changes were picked by preference.

Compound: CC1Cc2ccccc2N1C(=O)C1CCCN(C1)C(=O)CCl (mixture of isomers) [TRIM25 ligand 11 (diastereomer mixture)]
Assay: probe-labelled cysteine peptide fold change vs DMSO (competition) (log2 fold change); higher = less target engagement (more negative = stronger competition)
Settings: THP-1, incubation time: 4 h
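Also: competitive chemoproteomic profiling in live THP-1 cells with an iodoacetamide desthiobiotin (IA-DTB) probe, comparing probe-labelled peptide intensities in compound-treated cells against DMSO-treated controls.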

Chain of UniProt Q12986 (Q12986 whole entry, looked up): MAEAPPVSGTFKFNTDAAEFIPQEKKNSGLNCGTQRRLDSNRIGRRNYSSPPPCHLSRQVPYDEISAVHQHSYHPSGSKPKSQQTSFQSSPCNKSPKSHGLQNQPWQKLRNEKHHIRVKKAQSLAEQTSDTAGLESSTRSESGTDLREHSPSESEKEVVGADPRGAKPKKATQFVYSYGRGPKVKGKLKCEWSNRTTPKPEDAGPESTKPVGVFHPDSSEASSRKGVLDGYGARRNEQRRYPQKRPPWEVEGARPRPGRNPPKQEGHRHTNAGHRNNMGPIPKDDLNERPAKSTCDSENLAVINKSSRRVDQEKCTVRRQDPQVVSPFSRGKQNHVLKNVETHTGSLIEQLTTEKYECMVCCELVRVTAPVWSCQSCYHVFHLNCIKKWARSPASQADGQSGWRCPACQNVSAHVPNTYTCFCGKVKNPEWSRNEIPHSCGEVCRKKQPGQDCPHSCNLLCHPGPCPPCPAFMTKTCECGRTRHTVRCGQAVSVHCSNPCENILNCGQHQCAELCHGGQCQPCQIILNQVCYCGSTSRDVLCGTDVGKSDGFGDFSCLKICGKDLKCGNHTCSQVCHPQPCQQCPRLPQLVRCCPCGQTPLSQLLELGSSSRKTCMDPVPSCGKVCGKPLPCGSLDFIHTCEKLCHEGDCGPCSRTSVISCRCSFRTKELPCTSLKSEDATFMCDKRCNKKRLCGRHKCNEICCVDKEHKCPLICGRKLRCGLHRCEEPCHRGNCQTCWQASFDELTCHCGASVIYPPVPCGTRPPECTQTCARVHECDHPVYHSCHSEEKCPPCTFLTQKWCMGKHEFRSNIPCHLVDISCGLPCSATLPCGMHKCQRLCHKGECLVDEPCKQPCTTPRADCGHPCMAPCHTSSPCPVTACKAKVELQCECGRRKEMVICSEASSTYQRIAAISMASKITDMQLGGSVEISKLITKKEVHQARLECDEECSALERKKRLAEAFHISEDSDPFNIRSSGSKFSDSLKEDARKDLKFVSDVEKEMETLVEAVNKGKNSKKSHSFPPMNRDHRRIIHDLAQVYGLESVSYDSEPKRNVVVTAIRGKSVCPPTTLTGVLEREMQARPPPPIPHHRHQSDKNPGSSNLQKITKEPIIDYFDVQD
Chain of UniProt Q5JVF3 (Q5JVF3 whole entry, looked up): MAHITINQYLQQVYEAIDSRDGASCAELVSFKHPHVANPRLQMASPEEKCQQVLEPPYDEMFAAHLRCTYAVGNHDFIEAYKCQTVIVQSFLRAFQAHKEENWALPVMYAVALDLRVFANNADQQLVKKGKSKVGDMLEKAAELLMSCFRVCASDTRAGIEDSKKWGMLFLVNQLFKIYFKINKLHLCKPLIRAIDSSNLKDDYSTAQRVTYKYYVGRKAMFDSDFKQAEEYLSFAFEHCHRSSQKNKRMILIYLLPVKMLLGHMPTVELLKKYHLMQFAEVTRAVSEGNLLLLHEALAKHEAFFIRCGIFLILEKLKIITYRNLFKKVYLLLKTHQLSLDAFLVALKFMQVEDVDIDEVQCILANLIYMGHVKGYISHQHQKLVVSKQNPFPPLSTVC
Chain of UniProt P22234 (P22234 whole entry, looked up): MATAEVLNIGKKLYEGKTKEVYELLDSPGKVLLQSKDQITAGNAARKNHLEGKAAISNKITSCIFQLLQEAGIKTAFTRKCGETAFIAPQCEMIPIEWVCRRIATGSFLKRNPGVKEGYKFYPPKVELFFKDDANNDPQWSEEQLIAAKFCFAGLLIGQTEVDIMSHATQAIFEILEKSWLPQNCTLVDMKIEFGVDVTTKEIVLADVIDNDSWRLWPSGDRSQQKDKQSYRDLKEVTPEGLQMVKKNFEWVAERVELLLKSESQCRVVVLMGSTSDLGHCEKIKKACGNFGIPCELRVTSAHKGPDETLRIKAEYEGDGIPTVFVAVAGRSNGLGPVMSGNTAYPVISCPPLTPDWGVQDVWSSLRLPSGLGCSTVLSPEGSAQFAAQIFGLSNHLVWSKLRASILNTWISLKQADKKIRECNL
Chain of UniProt O95848 (O95848 whole entry, looked up): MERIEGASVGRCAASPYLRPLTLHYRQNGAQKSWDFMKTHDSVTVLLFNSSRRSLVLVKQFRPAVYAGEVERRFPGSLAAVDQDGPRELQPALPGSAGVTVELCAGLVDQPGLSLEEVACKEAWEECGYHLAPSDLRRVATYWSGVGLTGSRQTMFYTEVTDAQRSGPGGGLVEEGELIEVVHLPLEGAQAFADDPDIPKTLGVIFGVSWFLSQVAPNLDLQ
Chain of UniProt O75694 (O75694 whole entry, looked up): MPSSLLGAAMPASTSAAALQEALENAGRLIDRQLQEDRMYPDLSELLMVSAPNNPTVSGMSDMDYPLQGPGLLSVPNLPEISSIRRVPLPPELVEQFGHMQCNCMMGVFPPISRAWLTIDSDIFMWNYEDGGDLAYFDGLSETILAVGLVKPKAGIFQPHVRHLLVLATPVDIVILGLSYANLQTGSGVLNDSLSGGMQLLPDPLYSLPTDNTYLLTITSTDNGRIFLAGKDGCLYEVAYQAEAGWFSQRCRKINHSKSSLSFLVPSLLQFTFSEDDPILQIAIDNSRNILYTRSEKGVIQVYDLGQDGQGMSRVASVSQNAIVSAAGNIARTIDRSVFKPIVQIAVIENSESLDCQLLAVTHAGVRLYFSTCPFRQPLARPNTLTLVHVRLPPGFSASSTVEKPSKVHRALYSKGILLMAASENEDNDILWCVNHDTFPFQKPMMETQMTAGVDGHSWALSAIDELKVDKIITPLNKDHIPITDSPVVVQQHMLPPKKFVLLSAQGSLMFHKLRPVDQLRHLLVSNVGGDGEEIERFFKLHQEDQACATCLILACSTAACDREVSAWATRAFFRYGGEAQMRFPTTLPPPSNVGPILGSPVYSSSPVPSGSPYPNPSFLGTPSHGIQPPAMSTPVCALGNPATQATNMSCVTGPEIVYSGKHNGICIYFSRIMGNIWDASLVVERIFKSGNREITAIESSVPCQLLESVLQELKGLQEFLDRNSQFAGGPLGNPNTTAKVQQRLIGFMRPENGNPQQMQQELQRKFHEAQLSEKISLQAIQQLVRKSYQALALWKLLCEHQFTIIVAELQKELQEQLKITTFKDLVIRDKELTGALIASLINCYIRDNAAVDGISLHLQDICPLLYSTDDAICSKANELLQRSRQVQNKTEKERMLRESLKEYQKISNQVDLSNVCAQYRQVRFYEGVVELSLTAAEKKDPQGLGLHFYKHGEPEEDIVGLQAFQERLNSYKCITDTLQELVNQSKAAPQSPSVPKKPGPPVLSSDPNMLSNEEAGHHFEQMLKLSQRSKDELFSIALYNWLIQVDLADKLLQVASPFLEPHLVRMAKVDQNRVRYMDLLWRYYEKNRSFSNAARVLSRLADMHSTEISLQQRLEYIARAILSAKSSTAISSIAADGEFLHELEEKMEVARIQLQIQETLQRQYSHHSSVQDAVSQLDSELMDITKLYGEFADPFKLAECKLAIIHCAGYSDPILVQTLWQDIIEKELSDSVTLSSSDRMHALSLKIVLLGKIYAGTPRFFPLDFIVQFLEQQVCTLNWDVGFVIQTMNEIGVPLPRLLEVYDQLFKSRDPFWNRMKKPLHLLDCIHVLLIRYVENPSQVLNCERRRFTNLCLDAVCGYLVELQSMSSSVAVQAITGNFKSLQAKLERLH
Chain of UniProt P13674 (P13674 whole entry, looked up): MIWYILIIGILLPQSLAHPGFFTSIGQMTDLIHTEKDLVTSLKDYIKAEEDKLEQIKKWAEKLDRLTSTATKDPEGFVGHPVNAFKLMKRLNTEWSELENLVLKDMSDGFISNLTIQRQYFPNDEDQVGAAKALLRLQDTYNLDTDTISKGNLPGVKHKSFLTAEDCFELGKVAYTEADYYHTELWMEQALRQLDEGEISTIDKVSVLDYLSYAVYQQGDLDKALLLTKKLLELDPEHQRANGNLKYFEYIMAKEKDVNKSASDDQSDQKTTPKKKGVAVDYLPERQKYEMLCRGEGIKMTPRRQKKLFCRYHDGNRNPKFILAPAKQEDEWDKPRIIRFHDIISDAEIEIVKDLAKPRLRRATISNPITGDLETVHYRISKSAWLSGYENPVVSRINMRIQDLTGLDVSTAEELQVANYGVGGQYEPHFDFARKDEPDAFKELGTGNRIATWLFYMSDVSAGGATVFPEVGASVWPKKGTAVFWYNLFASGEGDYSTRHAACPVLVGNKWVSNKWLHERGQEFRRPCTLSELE
Chain of UniProt Q9HBH1 (Q9HBH1 whole entry, looked up): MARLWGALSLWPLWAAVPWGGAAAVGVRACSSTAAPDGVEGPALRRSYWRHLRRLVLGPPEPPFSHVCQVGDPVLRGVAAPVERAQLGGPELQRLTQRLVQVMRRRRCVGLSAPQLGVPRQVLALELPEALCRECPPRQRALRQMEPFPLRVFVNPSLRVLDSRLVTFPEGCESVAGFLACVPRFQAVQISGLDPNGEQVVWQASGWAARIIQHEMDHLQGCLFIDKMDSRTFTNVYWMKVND
Chain of UniProt Q9ULX3 (Q9ULX3 whole entry, looked up): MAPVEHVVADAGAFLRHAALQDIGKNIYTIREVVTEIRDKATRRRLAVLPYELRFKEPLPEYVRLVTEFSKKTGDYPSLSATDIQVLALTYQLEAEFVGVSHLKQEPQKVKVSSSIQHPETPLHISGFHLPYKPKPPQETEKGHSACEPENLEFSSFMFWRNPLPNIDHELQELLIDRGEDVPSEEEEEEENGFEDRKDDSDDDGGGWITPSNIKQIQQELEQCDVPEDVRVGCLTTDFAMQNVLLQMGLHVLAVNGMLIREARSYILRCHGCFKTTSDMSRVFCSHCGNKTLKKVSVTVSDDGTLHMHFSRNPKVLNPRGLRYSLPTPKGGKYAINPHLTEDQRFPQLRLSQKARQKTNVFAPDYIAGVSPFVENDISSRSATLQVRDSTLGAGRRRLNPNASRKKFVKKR

Row | Target | probe-labelled cysteine peptide fold change (10 µM) | probe-labelled cysteine peptide fold change (50 µM)
1 | PAICS_P22234_266_SESQCR (UniProt P22234) | 1.85 | 1.12
2 | NUDT14_O95848_12_CAASPYLRPLTLHYR (UniProt O95848) | -0.125 | 0.0208
3 | PDF_Q9HBH1_222_IIQHEMDHLQGCLFIDK (UniProt Q9HBH1) | -0.0352 | 0.0675
4 | NFX1_Q12986_295_STCDSENLAVINK (UniProt Q12986) | 0.0624 | -0.0282
5 | P4HA1_P13674_293_QKYEMLCR (UniProt P13674) | -0.0868 | -0.162
6 | NOB1_Q9ULX3_147_GHSACEPENLEFSSFMFWR (UniProt Q9ULX3) | -0.0264 | -0.119
7 | NFIX_Q14938_6_MYSPYCLTQDEFHPFIEALLPHVR (UniProt Q14938) | 0.072 | -0.567
8 | NUP155_O75694_667_HNGICIYFSR (UniProt O75694) | -0.0348 | 0.207
9 | PCID2_Q5JVF3_25_DGASCAELVSFK (UniProt Q5JVF3) | -0.115 | -0.0805
10 | NIPBL_Q6KC79_304_GSRPPLILQSQSLPCSSPR (UniProt Q6KC79) | 0.204 | 0.00224
